# Screening results from PubChem BioAssay.
# MEKK2wt PB1 HTS: modulators of MEK5 binding to wildtype MEKK2, primary screen, biochemical, multiplex bead flow cytometry, Alexa488-MEK5 | Alexa488-MEK5 binding to MEKK2 WT; actives lie on both sides | binding response (% of control), % at 10 µM | AID 1531, 2009 | Mitogen-activated protein kinase kinase kinase 2 (Homo sapiens), Q9Y2U5 | actives 1.1% (n = 290,000); in the data active means binding response below about 67% or above about 130%
# SUMO Mot1 rescue: yeast Mot1-301 growth rescue at high temperature, primary screen, SUMOylation pathway inhibitor project, S. cerevisiae, ATP luminescence, 38.5C. growth rescue, % at 18.8 µM. actives 1% (n = 320,000). AID 2716, 2010. S. cerevisiae Mot1-301 growth rescue; percent above DMSO median, 100 means doubled;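 active means every valid replicate shows activation above 250% relative to neutral control wells; inactive means the rest, any valid replicate at or below 250%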
# MEKK3 PB1 HTS: modulators of MEKK3-MEK5 PB1 binding, primary screen, biochemical, wildtype MEKK3, multiplex bead flow cytometry, Alexa488-MEK5 | bead-based flow cytometry, Alexa488-MEK5 binding to MEKK3; actives lie on both sides; 0 = blocked by unlabeled MEK5, 100 = vehicle | binding response (% of control), % at 10 µM | actives 1.4% (n = 290,000) | AID 1529, 2009 | Mitogen-activated protein kinase kinase kinase 3 (Homo sapiens), Q99759;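 active means binding response more than 3 SD above or below the average of its plate-row segment, actives on both sides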;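 further: Alexa488 bead fluorescence after subtracting the streptavidin-only scavenger bead signal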
# MEKK2mut PB1 HTS: MEK5 binding signal on mutant MEKK2 PB1, primary screen, biochemical, multiplex bead flow cytometry, Alexa488-MEK5; Alexa488-MEK5 binding to MEKK2 mutant; percent response, % at 10 µM; actives 0.35% (n = 290,000); AID 1530, 2009; in the data active means percent response above about 24%, passing the limit was not always enough
# CHT inh: inhibitors of human choline transporter CHT; actives 0.86% (n = 310,000); B-score at 10 µM; High affinity choline transporter 1 (Homo sapiens), Q9GZV3; CHT-expressing cells, membrane potential dye, choline response; active compounds read low;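 active means B-score over 3 SD under the library average, and starting fluorescence ratio not unusually high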;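 further: choline stimulus applied at its EC90 after an EC20 pre-addition; B-score computed on integrated fluorescence ratio after choline addition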
# Target sequence (Q9GZV3 whole entry, looked up): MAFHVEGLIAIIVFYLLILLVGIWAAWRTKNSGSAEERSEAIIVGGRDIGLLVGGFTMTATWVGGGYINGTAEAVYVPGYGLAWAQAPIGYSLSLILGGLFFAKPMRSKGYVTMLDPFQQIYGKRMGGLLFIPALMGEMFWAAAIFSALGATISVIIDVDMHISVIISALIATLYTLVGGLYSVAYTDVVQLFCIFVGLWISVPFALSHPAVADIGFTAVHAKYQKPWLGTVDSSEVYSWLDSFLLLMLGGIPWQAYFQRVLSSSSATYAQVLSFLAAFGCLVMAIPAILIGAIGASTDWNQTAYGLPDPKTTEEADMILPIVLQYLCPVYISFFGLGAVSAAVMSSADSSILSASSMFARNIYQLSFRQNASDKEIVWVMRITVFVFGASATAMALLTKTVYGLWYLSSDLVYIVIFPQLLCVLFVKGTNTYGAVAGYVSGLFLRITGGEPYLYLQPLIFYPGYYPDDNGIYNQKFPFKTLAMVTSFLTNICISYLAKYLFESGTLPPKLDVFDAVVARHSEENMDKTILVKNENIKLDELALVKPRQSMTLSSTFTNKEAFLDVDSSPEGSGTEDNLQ
# CHT PAM: CHT positive allosteric modulators, primary screen, cell-based, membrane potential dye, choline EC20 | High affinity choline transporter 1 (Homo sapiens), Q9GZV3 | CHT-expressing cells; active compounds read high; LV-AA mutant CHT in HEK293 cells | B-score at 10 µM | actives 0.49% (n = 310,000) | AID 488977, 2010;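 active means initial fluorescence not abnormally high and integrated response B-score, plate-corrected, over 3 SD above library mean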
# CHT inh conf: CHT inhibitors, confirmation, cell-based, membrane potential dye, duplicate; shares compounds with CHT inh; CHT-expressing cells, choline membrane potential dye; LV-to-AA substituted CHT, HEK293 cells; CHT activity remaining % of control (active compounds read low), % at 10 µM; actives 70% (n = 2,400);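 active means choline transporter activity left, mean of duplicates at 10 µM, below buffer-only control mean minus 3 SD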;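 further: depolarization triggered by choline at its EC90 following an EC20 pre-addition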
# HEK293 CHT ctr: membrane potential effects in parental HEK293, counter-screen for CHT inhibitor project, cell-based, membrane potential dye; shares compounds with CHT inh; choline response; active = decrease or increase beyond buffer ±3SD; membrane potential ratio readout (active if shifted either direction beyond buffer ±3SD; no single direction) at 10 µM; actives 4% (n = 2,400); AID 493222, 2011;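 further: parental cells lack the transporter so any hit is non-specific; ratio is peak minus trough fluorescence over baseline after EC90 choline challenge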
# Hits are given with their value; i = inactive; nt = not tested or not shown. Most compounds without a hit are left out; they make up all but 4.1% or so of the library.
SMILES,MEKK2wt PB1 HTS,SUMO Mot1 rescue,MEKK3 PB1 HTS,MEKK2mut PB1 HTS,CHT inh,CHT PAM,CHT inh conf,HEK293 CHT ctr
C/C(=N/NS(=O)(=O)c1cccc([N+](=O)[O-])c1)c1ccncc1,i,i,i,i,i,i,nt,nt
CC(=O)N1c2ccc(S(=O)(=O)NCc3ccccc3Cl)cc2CC1C (configuration not stated),i,i,i,i,-7,i,61%,i
Nc1nc(SCC(=O)c2cc(F)ccc2F)n[nH]1,i,i,i,i,i,i,nt,nt
O=C(CNC(=O)c1cccs1)OCC(=O)c1ccc([N+](=O)[O-])cc1,i,i,i,i,-5.1,i,i,i
COc1cccc(N2CCN(C(=O)CC(C)(C)CC3=NS(=O)(=O)c4ccccc4N3)CC2)c1,i,i,i,i,-5.54,i,i,i
O=C(CSc1cc(Cl)ccc1Cl)NC1CCCC1,i,i,i,i,i,i,nt,nt
Cc1cc2nsnc2c(S(=O)(=O)N2CCN(C)CC2)c1C,i,i,i,i,i,i,nt,nt
COc1ccc(OC)c(Cc2nnc(CCC(=O)N3CCN(C4CCCC4)CC3)o2)c1,i,i,i,i,-8,i,36%,i
O=S(=O)(N1CCOCC1)n1c(Cc2ccccc2)nc2ccccc21,i,i,i,i,i,i,nt,nt
CC(C)CNc1nc(Oc2ccc(=O)[nH]n2)nc(N2CCOCC2)n1,i,i,i,i,i,i,nt,nt
CC(C)CCNC(=O)NC(=O)CSc1nnc(COc2ccccc2Cl)o1,i,i,i,i,i,i,nt,nt
CCSC(=S)c1c(C)[nH]n(-c2ccccc2)c1=O,i,i,i,i,-8.8,i,i,i
O=C(c1ccco1)N1CCN(C(=O)c2cc3sccc3n2Cc2ccccc2)CC1,i,i,i,i,-5.9,i,i,i
CCOc1ccc(NCC(=O)N/N=C/C=C/c2ccccc2)cc1,i,i,i,i,i,i,nt,nt
O=C(N/N=C/c1cccs1)c1n[nH]c2c1CCCC2,i,i,i,i,-6,i,i,i
CC(=O)Nc1ccc(/C=C/c2noc(-c3ccccc3O)n2)cc1,i,i,i,i,i,i,nt,nt
COc1ccc(C(=O)N(C)Cc2ccc(C)o2)cc1OC1CCN(C(C)C)CC1,i,i,i,i,-6.33,i,29.6%,i
CC(=O)c1ccc(NC(=O)CCCN2C(=O)COc3ccc(C)cc32)cc1,i,i,i,i,i,i,nt,nt
CCc1ccc(S(=O)(=O)c2n[nH]n3c2nc(=O)c2ccccc23)cc1,i,i,i,i,-4.9,i,8.6%,i
CCN1C(=O)N[C@@H](c2cccs2)C(C(=O)OC)=C1C,i,i,i,i,i,i,nt,nt
Cc1ccc(CC(=O)NCc2cccnc2)cc1,i,i,i,i,i,i,nt,nt
CNS(=O)(=O)c1cc(NC(C)=O)c(C)cc1C,i,i,i,i,i,i,nt,nt
O=[N+]([O-])c1ccc(Nc2ccccc2O)c2nonc12,i,i,i,i,-5.9,i,53%,i
O=C(O/N=C(/c1ccccc1)c1ccncc1)c1ccc(F)cc1,i,i,i,i,-9.7,i,i,i
CC(=O)c1cc2c(cc1NC(=O)CCNC(=O)c1ccccc1Cl)OCO2,i,i,i,i,-5.6,i,50%,i
SMILES,MEKK2wt PB1 HTS,SUMO Mot1 rescue,MEKK3 PB1 HTS,MEKK2mut PB1 HTS,CHT inh,CHT PAM,CHT inh conf,HEK293 CHT ctr
COc1cccc(CCNC(=O)c2ccc(OC)c(OC3CCN(C(C)C)CC3)c2)c1,i,i,i,i,-13.4,i,12.0%,i
CC1=C(C(=O)OCCOc2ccccc2)C(c2ccsc2)NC(=O)N1C (configuration not stated),i,nt,i,i,-6.5,i,50%,i
CC1CN(C(=O)CCCN2C(=O)c3ccccc3C2=O)CC(C)O1 (configuration not stated),i,i,i,i,i,i,nt,nt
CCOC(=O)N1CCN(C(=O)c2ccc3nc(SCc4ccc(F)cc4)n(C)c3c2)CC1,nt,i,nt,nt,-4.9,i,i,i
CCCOc1ccc(N2C(=O)C/C(=C\c3ccccc3)C2=O)cc1,i,i,i,i,i,i,nt,nt
CCOC(=O)Cc1cnc(NC(=O)CSc2nc(N)cc(N)n2)s1,i,i,i,i,i,i,nt,nt
Cc1ccccc1C(=O)NNC(=S)NC(=O)c1ccccc1,i,i,i,i,-8.4,i,47%,i
CC1=NN(C(=O)c2ccc(Cn3nc(C)c(Br)c3C)cc2)C(O)(C(F)(F)F)C1 (configuration not stated),i,i,i,i,-8.1,i,26%,i
COCc1cc(C)nc(Nc2ccccc2OC)c1C#N,i,i,i,i,i,i,nt,nt
COCCC(=O)N1CCCC(CNS(=O)(=O)c2ccc(OC)cc2)C1 (configuration not stated),i,nt,i,i,i,i,nt,nt
CCOC(=O)C1=C(COC(=O)Cc2c(F)cccc2Cl)NC(=O)NC1C (configuration not stated),nt,i,nt,nt,nt,nt,nt,nt
CC(C)c1ccc(NC(=O)Cc2c(C(=O)O)n(C)c3ccccc23)cc1,i,i,i,i,i,i,nt,nt
CCCCC[C@H](O)/C=C/[C@@H]1[C@@H](C/C=C\CCCC(=O)O)[C@@H](O)C[C@H]1O,i,i,i,i,-5.9,i,33%,i
